# TRHR enhancer: allosterically enhances the human TRH receptor; P34981; TRHR cells, fluo-8 calcium fluorescence, EC20 TRH enhancement; enhancement, % at 2 µM; 360,000 compounds, 0.66% hits; in the data active means enhancement above about 30%
#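 Enhancer read-out: after compound pinning and an initial kinetic agonist-mode read, an EC20 of TRH (10 nM final) was injected and fluo-8 calcium signal (Ex 480/Em 530) followed at 1 s/cycle for 100 cycles in TRHR-expressing cells.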
# D1 ag: human D1 receptor agonism; HEK293 T-REx D1 cells, calcium flux, agonist mode; activation, % at 2 µM; P21728; 360,000 compounds, 1% hits
# Target sequence (P21728 whole entry, looked up): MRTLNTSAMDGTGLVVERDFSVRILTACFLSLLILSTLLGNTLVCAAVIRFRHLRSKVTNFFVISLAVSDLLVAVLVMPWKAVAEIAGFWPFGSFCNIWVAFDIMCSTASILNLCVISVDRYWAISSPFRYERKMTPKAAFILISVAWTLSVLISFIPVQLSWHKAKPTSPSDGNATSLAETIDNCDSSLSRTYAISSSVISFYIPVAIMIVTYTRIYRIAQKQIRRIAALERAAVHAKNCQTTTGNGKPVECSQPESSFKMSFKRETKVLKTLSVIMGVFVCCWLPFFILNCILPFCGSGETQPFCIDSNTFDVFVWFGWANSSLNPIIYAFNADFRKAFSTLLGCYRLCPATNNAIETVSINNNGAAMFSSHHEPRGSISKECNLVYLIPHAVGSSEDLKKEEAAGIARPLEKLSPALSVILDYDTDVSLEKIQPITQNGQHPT
#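 Tetracycline-induced HEK293 TREx D1 cells, force-coupled to calcium signalling, were dye-loaded with a no-wash calcium kit. Compound was pin-added after a 10 s baseline. Fluorescence was read kinetically at 1 cycle/s for 180 s, with calcium rises flagged as agonism.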
# D1 antagonist: blocks dopamine activation of the human D1 receptor | P21728 | 360,000 compounds, 3.2% hits | activity change, negative = inhibition, % at 10 µM | AID 504652 | HEK293 TREx D1 cells, calcium flux, dopamine EC80; hits give low values; in the data active means activity change below about -30%
#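 After overnight tetracycline induction at 30 C, force-coupled D1 HEK293 cells took up a no-wash calcium dye at room temperature. Compounds were added and monitored 180 s, and the response to EC80 dopamine was then recorded.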
# GRP78 ERSR act: inducers of ER stress response in human glioma cells; U87-MG GRP78 promoter luciferase reporter, 16 h; Potency, µM, usual class: activators; 420,000 compounds, 0.02% hits; AID 602332; active means well fitted activation curve with a large enough effect; further: series mostly up to about 76 µM; nearly all actives have a fitted effect of over 35% in size
#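 Stably transfected U87-MG glioma cells carrying a GRP78-based luciferase sensor; 16 h compound incubation. Luminescence end-point read 10 min after Bright-Glo addition at room temperature.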
# TRHR ag: activates the human TRH receptor; P34981; TRHR cells, calcium flux fluo-8, FDSS agonist mode; activation, % at 2 µM; 360,000 compounds, 0.18% hits; AID 493084
#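 In this calcium-flux screen, cells bearing human TRHR are dye-loaded with fluo-8, baselined for 10 cycles, then exposed to library compounds; positive kinetic calcium responses during the agonist phase mark hits, with TRH as control.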
# D1 potentiator: enhances dopamine response at the human D1 receptor; P21728; HEK293 TREx D1 cells, calcium flux, dopamine EC20 potentiation; potentiation, % at 10 µM; 360,000 compounds, 0.036% hits; AID 504651; in the data active means potentiation above about 30%
# Numbers stand for hits; – = inactive; ? = inconclusive; · = not tested or not shown. Compounds with a hit are over-represented: about 4% of the library has one in this group of screens. Unless noted, no stated cut-off is given here; in the data, active means activation above about 30%; inactive means the rest.
SMILES,TRHR enhancer,D1 ag,D1 antagonist,GRP78 ERSR act,TRHR ag,D1 potentiator
COC(=O)c1c(C(=O)OC)c(C)n(Cc2ccco2)c1C,–,–,-68,–,–,–
CCc1cccc(NC(=O)Cn2nc(C)c3sc4ccccc4c3c2=O)c1,–,–,-42.3,–,–,–
OC(CNCCC(c1ccccc1)c1ccccc1)COc1ccccc1 (stereo unspecified),–,–,-61,–,–,–
O=[N+]([O-])c1ccc(N/N=C/c2cccc(O)c2O)c(S(=O)(=O)N2CCOCC2)c1,–,58,-76,–,–,–
COc1ccc(-c2nn(C)c3sc(C(=O)N4CCOCC4)cc23)cc1OC,–,–,-60,–,–,–
COc1cc(CNC2CCCC2)cc(Cl)c1OCc1ccccc1Cl,–,–,–,–,–,–
CC1CC(C)CN(CCCNC(=O)c2csc3c2CCCC3)C1 (stereo unspecified),36.1,–,–,–,–,–
O=S(=O)(Nc1ccc(Cc2ccncc2)cc1)c1ccc(Cl)cc1,–,–,–,–,–,–
CCOc1ccccc1NC(=O)c1cn(C2CCCC2)c(=O)c2c1c1ccccc1n2C,–,–,–,–,–,–
COc1ccc(S(=O)(=O)n2cnc(C)c2)cc1,–,–,–,–,–,–
CCC1CN(CC(=O)NC(C)c2cn(C)nc2C)Cc2cc(OC)ccc2O1 (stereo unspecified),·,·,·,–,·,·
OCCNc1nc(Nc2ccc(Br)cc2)nc2ccccc12,–,–,–,?,–,–
Cc1ccc(SCCNC(=O)/C=C/c2ccc([N+](=O)[O-])cc2)cc1,–,–,–,–,–,–
COc1ccc(Cl)cc1-n1c(/C=C/c2cccc3ccccc23)nc2ccccc2c1=O,–,–,-35,–,–,–
Cc1ccc(C(=O)NCCc2nnc3ccc(SCC(=O)Nc4ccccc4F)nn23)cc1,–,–,–,–,–,–
O=C(Nc1cccc(S(=O)(=O)N2CCOCC2)c1)C(c1ccccc1)N1CCCCC1 (stereo unspecified),–,–,–,–,–,–
CCCOc1ccc(CSC2=NCCN2)cc1[N+](=O)[O-],–,–,–,–,–,–
C/C(=N\NC(=O)c1c[nH]c2ccccc12)c1ccc(C)o1,–,–,-66.1,–,–,–
COc1ccc(S(=O)(=O)N2CCN(CC(=O)Nc3cccc(OC)c3)CC2)cc1,–,–,–,–,–,–
CCOC(=O)c1ccccc1NC(=O)CC(C)CC(=O)O (stereo unspecified),–,–,–,–,–,–
N#C/C(=C/c1ccc(O)cc1)C(=O)NCc1ccc(Cl)cc1,–,34,–,–,–,–
CC(C)N1[N]C(=C2C=c3cc(O)ccc3=N2)c2c(N)ncnc21,·,·,·,–,·,·
COC(=O)c1ccc(-n2cncn2)c([N+](=O)[O-])c1,37,–,–,–,–,–
CCOc1ccccc1Nc1nnc(Cc2ccccc2Cl)c(=O)[nH]1,–,–,-32,–,–,–
CC(Sc1nnc(-c2cccnc2)n1N)C(=O)N1CCOCC1 (stereo unspecified),–,–,–,–,–,–
SMILES,TRHR enhancer,D1 ag,D1 antagonist,GRP78 ERSR act,TRHR ag,D1 potentiator
O=C(CNC(=O)c1ccncc1)N/N=C/c1ccccn1,–,–,–,–,–,–
CC1CCN(CCn2c(=S)[nH]c3cc4c(cc3c2=O)OCO4)CC1,–,–,–,–,–,–
COc1ccccc1CNC(=O)CC(C)C,–,–,-32,–,–,–
NC(=O)NC(c1ccccc1)c1ccccc1,–,185,·,–,–,35
CCCCCCCCNC(C)C(O)c1ccc(SC(C)C)cc1 (stereo unspecified),–,50.3,–,–,–,–
O=C1C(=O)c2c(C(=O)c3ccccc3)coc2-c2ccccc21,–,–,-57,–,–,–
Cc1ccc(-n2nc(CO)c(C(=O)NCCC(C)C)n2)cc1C,–,–,-47,–,–,–
O=C(Cc1ccc(S(=O)(=O)N2CCOCC2)s1)N1CCN(c2cccc(C(F)(F)F)c2)CC1,–,–,-32.0,–,–,–
Cc1ccc(NC(=O)COC(=O)Cn2c(C)csc2=O)cc1C,–,–,-35,–,–,–
COc1ccc(Cl)cc1/C=C(\C#N)C(N)=O,–,–,–,–,–,–
COc1ccc(CC(=O)OCCc2cc3cc(OC)c(OC)cc3c(=O)o2)cc1,–,–,·,–,–,–
COc1ccc(N(Cc2ccccc2)S(=O)(=O)c2cccc(C(=O)NCC3CCCO3)c2)cc1 (stereo unspecified),–,–,-37,–,–,–
N#Cc1cccc(S(=O)(=O)N2CCN(S(=O)(=O)c3ccc4c(c3)OCCO4)CC2)c1,–,–,–,–,–,–
O=C(C[N+]12CCCc3cccc(c31)CCC2)c1ccc(Cl)c2ccccc12,·,·,·,–,·,·
CCOC(=O)CC1C(=O)NCCN1c1nc2ccc(C)cn2c(=O)c1/C=C1\SC(=S)N(CC(C)C)C1=O (stereo unspecified),–,320,–,–,63,–
COc1ccc(S(=O)(=O)Nc2ccccc2C(=O)Nc2nc(-c3ccc(F)cc3)cs2)cc1OC,–,–,–,–,–,–
Cc1ccc(NC(=O)c2cc(-n3cnnc3)ccc2Cl)cc1,–,–,–,–,–,–
Cc1cccc(N2CCN(CCCNC(=O)c3sc4ncccc4c3-n3cccc3)CC2C)c1 (stereo unspecified),–,–,–,–,–,–
CC(=O)c1ccc[n+](CC(=O)NC(C)c2ccccc2)c1 (stereo unspecified),–,–,–,–,–,–
CCSC1=C(C#N)C(c2ccccc2Cl)C(C(=O)c2cccs2)C(O)(C(F)(F)F)N1 (stereo unspecified),–,–,–,–,–,–
O=C(NCCCN1CCN(c2cccc(Cl)c2)CC1)c1sc2ncccc2c1-n1cccc1,–,–,-35.0,–,–,–
NC1=NC(=Nc2ccc(Br)cc2)c2ccccc21,–,–,-32.9,–,–,–
COc1ccc(N(CC(=O)N/N=C/c2cccnc2)S(=O)(=O)c2ccc(C)cc2)cc1OC,–,–,-52,–,–,–
Cc1nn(-c2ccc(Br)cc2)c(=O)c2ccccc12,–,–,–,–,–,–
Cc1ccc(S(=O)(=O)N2CCC(C(=O)NCc3ccccc3CN3CCCC3)CC2)cc1C,–,–,-35,–,–,–
SMILES,TRHR enhancer,D1 ag,D1 antagonist,GRP78 ERSR act,TRHR ag,D1 potentiator
Cc1cccc(NC(=S)NC2CC3CCCC(C2)N3CC(C)C)c1 (stereo unspecified),–,–,-59,–,–,–
CN(C)C(/C=C/Nc1ccccc1F)=C(C#N)C#N,–,–,-34,–,–,–
CC(=O)OCOC(=O)CN(CC(=O)OCOC(C)=O)c1ccccc1OCCOc1ccccc1N(CC(=O)OCOC(C)=O)CC(=O)OCOC(C)=O,·,·,·,–,·,·
O=C(CCc1ccccc1)Nc1ccnn1C1CCN(C/C=C/c2ccccc2)CC1,–,–,–,–,–,–
COc1ccnc(Oc2ccc(Cl)cc2)c1C#N,–,–,-35,–,–,–
CCCN(C(=O)CCn1cnc2onc(-c3ccc(F)cc3)c2c1=O)c1ccccc1C,–,–,–,–,–,–
Cc1cccc(C(=O)NCC(=O)OC(C(=O)Nc2cc(C(F)(F)F)ccc2Cl)c2ccccc2)c1 (stereo unspecified),–,–,-30,·,–,–
O=C1CSC(=S)N1/N=C/c1cc(Br)c(O)c(Br)c1,32,422,–,–,160,–

# Screening results: PubChem, National Center for Advancing Translational Sciences (NCATS)
